Bioassay records (PubChem)
HP1b chromo inh = blocks HP1-beta chromodomain binding to methylated histone tails. AID 540317. Potency, µM (highest dose often 114 µM), inactives show at the top dose activity change, negative = inhibition, most hits filed as inhibitors. AlphaScreen HP1-beta / biotin-H3K9me3 peptide binding. hit rate 0.56% among 390,000; also: potency is read from the fitted curve at half-maximal effect; nearly all actives have a fitted effect of over 70% in size
Target sequence (P83916 whole entry, looked up): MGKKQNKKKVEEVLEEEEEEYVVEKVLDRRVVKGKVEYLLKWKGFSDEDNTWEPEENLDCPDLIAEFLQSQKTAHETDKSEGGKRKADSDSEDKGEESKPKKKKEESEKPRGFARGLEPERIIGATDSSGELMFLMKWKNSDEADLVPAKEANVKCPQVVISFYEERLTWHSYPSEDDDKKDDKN
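AlphaScreen: HP1-beta (50 nM) preformed 30 min with biotin-H3(1-18)K9me3 peptide (50 nM) in PBS pH 7.4, 0.01% Tween-20. Compound added for 30 min at RT, then streptavidin donor/nickel chelate acceptor beads (10 ug/mL) for 30 min.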
PI5P4K alpha inh = inhibitors of human PI5P4K alpha | P48426 | PI5P4Kalpha enzyme, ADP-Glo luminescence, 60 min; stronger effect = lower value | max response, % | hit rate 1.2% among 330,000; active = max response of -50% or lower; inconclusive = between -30% and -50%; inactive = -30% or higher; also: value at the top dose of about 77 µM; % is scaled to controls: 0 for no effect and ±100 for the full control effect
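Reactions run in 0.038 M HEPES pH 7.4, 0.28 mM EGTA, 0.1% CHAPS and 5% DMSO, with PI5P4Kalpha, substrate, compound and 5 microM ATP final, one hour at room temperature. Readout is ADP-Glo luminescence.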
G9a inh = blocks human histone lysine methyltransferase G9a; G9a H3K9 monomethylation, AlphaScreen, 2 h; Q96KQ7; Potency, µM (highest dose often 102 µM), inactives show at the highest dose activity, negative = inhibition, most hits filed as inhibitors; hit rate 8.8% among 350,000; also: potency is read from the fitted curve at half-maximal effect; % is scaled to controls: 0 for no effect and ±100 for the full control effect; nearly all actives have a fitted effect of over 75% in size
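G9a (20 nM) preincubated 15 min RT with compounds, then 500 nM biotinylated H3K9 peptide and 20 uM SAM added; 2 h RT reaction. Monomethyl-H3K9 product detected by AlphaScreen with anti-H3K9me1 antibody, streptavidin donor and anti-rabbit IgG acceptor beads.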
PLK1 PBD inh = blocks phosphopeptide binding to human PLK1 polo-box domain. Potency, µM, without a hit: max response, negative = inhibition, most hits filed as inhibitors. AID 720504. hit rate 2.8% among 360,000. Plk1 PBD binding of FITC phosphopeptide, fluorescence polarization; also: potency is read from the fitted curve at half-maximal effect; series mostly up to about 57 µM; % is scaled to controls: 0 for no effect and ±100 for the full control effect; nearly all actives have a fitted effect of over 65% in size
Target sequence (P53350 whole entry, looked up, the tested form may be a part): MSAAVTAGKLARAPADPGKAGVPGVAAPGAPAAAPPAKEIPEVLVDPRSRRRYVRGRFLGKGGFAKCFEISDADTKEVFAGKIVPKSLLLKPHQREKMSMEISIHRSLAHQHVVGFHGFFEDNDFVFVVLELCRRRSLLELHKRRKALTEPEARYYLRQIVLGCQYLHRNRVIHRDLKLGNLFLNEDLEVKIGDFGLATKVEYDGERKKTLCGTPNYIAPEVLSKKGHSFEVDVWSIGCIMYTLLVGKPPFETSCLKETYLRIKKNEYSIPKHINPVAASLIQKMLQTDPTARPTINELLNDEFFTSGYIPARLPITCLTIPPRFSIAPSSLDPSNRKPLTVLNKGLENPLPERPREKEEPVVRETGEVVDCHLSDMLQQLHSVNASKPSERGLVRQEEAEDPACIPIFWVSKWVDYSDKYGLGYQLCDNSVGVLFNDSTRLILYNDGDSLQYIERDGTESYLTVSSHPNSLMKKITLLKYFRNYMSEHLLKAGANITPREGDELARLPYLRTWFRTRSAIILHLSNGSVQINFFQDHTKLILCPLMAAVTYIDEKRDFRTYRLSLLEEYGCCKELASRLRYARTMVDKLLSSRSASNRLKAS
BAZ2B block = BAZ2B (human) inhibition; AlphaScreen BAZ2B-H3K14Ac peptide displacement; Potency, µM (highest dose often 114 µM), inactives show top-dose activity change, negative = inhibition, actives largely listed as inhibitors; hit rate 4.4% among 360,000; AID 504333; also: potency is read from the fitted curve at half-maximal effect; % is scaled to controls: 0 for no effect and ±100 for the full control effect; nearly all actives have a fitted effect of over 60% in size
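Compounds, titrated to a top concentration of 110 uM, were incubated 30 min at room temperature with preformed BAZ2B/acetyl-K14 H3 peptide complex (50 nM each). Proximity signal was measured by AlphaScreen after 20 min with beads.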
JMJD2A Tudor inh = JMJD2A Tudor domain (human) inhibition. O75164. AlphaScreen JMJD2A-Tudor / H3K4me3 peptide binding. Potency, µM (titrated, usually from 114 µM), for the others: at the top dose activity change, negative = inhibition, hits mostly inhibitors. hit rate 4.4% among 390,000. AID 504339; also: potency is read from the fitted curve at half-maximal effect; % is scaled to controls: 0 for no effect and ±100 for the full control effect; nearly all actives have a fitted effect of over 50% in size
Active calls of the source: *; [ ] = remark or other dose. This is a sample that favours compounds with a hit; in the whole collection about 12% have one here. Unless noted, calls follow the shape of the dose curve; as a rule, active = well fitted curve in the direction sought with a large enough effect; inconclusive = small, poorly fitted or top-dose-only effect, or another doubt; inactive = no such curve, though single readings can be large; an effect the other way counts as inactive or inconclusive.

Results for CCN(C(=O)Cn1nc(Cc2cccnc2)c2ccccc2c1=O)c1ccccc1F ?
HP1b chromo inh: 45.7%; G9a inh: -21.3%[59 µM]; BAZ2B block: -1.6%; JMJD2A Tudor inh: -17.9%

What do the screens show for `CCN(CC)C(=O)CSc1nnc2nnc3cc(OC)ccc3n12`?
HP1b chromo inh: 10.5%; PI5P4K alpha inh: -1.4; G9a inh: 35.5µM*; PLK1 PBD inh: 23.8µM*; BAZ2B block: -15.9%; JMJD2A Tudor inh: -18.4%

How did Cn1cccc1-c1cc(C(=O)N2CCc3c([nH]c4ccccc34)C2c2ccccn2)[nH]n1 (centres undefined) do in these assays?
HP1b chromo inh: inconclusive; PI5P4K alpha inh: -4.2; G9a inh: 35.5µM*; PLK1 PBD inh: -9.7%; BAZ2B block: 35.5µM*; JMJD2A Tudor inh: 50.1µM*

How did CC12CC3CC(C)(C1)CC(C(=O)N1CCN(C(=O)C4CCCO4)CC1)(C3)C2 (centres undefined) do in these assays?
HP1b chromo inh: 11.7%; PI5P4K alpha inh: 2.8; G9a inh: 20.9%; PLK1 PBD inh: -1.0%; BAZ2B block: -13.9%; JMJD2A Tudor inh: -18.2%

What do the screens show for `CCOc1ccc(Nc2nc(N)c([N+](=O)[O-])c(N3CCN(CC)CC3)n2)cc1`?
HP1b chromo inh: inconclusive; PI5P4K alpha inh: -4.4; G9a inh: -10.7%[2.33 µM]; PLK1 PBD inh: -6.5%; BAZ2B block: 50.1µM*; JMJD2A Tudor inh: inconclusive

How did COc1ccc(C2=Nn3c(nnc3-c3ccccn3)SC2)cc1OC do in these assays?
HP1b chromo inh: 47.3%; PI5P4K alpha inh: -5.1; G9a inh: inconclusive; PLK1 PBD inh: -4.2%; BAZ2B block: 20µM*; JMJD2A Tudor inh: 44.7µM*

What do the screens show for `CCCOC(=O)c1c(NC(=O)c2nc3ncccn3n2)sc(C(=O)OCC)c1C`?
HP1b chromo inh: 28.0%; G9a inh: 28.3%[59 µM]; BAZ2B block: 6.4%; JMJD2A Tudor inh: -2.1%

Results for C=C(CN(C)C)C(=O)c1ccc(OC2OC(COC(C)=O)C(OC(C)=O)C(OC(C)=O)C2OC(C)=O)cc1 (centres undefined) ?
HP1b chromo inh: 56.2µM*; PI5P4K alpha inh: -7.1; PLK1 PBD inh: 15µM*; JMJD2A Tudor inh: 89.1µM*

What do the screens show for `COc1cc(/C=C2/C(=N)N3C(=NC2=O)SN=C3S(C)(=O)=O)ccc1OS(=O)(=O)c1ccc(C)cc1`?
HP1b chromo inh: -17.4%; PI5P4K alpha inh: -79.1*; G9a inh: inconclusive; PLK1 PBD inh: 26.7µM*; BAZ2B block: inconclusive; JMJD2A Tudor inh: 56.2µM*

Results for Cc1ccc(/C=C/C(=O)c2ccccc(=O)c2O)c(C)c1 ?
HP1b chromo inh: -38.6%; PI5P4K alpha inh: -4.2; G9a inh: 50.1µM*; PLK1 PBD inh: inconclusive; BAZ2B block: 50.1µM*; JMJD2A Tudor inh: inconclusive

Results for O=C(Oc1oc(-c2ccco2)nc1C=Nc1ccccc1)c1ccco1 ?
HP1b chromo inh: 33.4%; PI5P4K alpha inh: -16.9; G9a inh: inconclusive; PLK1 PBD inh: 2.99µM*; BAZ2B block: -5.0%; JMJD2A Tudor inh: -14.0%

How did COc1ccc(N=c2nc(-c3ccccc3)n(-c3ccc(C)cc3)s2)cc1 do in these assays?
HP1b chromo inh: -29.0%[57 µM]; JMJD2A Tudor inh: -35.4%[57.1 µM]

Results for Cc1ccc(C2c3c(oc4ccc(Cl)cc4c3=O)C(=O)N2CCCN2CCOCC2)o1 (centres undefined) ?
G9a inh: inconclusive; BAZ2B block: -35.8%

What do the screens show for `Cc1ccc(S(=O)(=O)N2[C@@H](CO)CO[C@H]2CC(=O)c2ccccc2)cc1`?
PI5P4K alpha inh: -0.3; PLK1 PBD inh: -0.6%

What do the screens show for `Cc1cccc(N2CC(C(=O)Nc3ccc(S(=O)(=O)Nc4nccs4)cc3)CC2=O)c1C` (centres undefined)?
HP1b chromo inh: 13.5%; PI5P4K alpha inh: -10.2; G9a inh: inconclusive; PLK1 PBD inh: -8.4%; BAZ2B block: -21.5%; JMJD2A Tudor inh: 0.4%

Results for COc1ccc(NCc2cc3cc4c(cc3n(CC(=O)Nc3ccc(C)cc3)c2=O)OCO4)cc1 ?
HP1b chromo inh: 4.7%; G9a inh: -40.9%[59 µM]; BAZ2B block: -19.1%; JMJD2A Tudor inh: -29.7%

How did CNc1ccc(N=Nc2cccc3ncccc23)cc1 do in these assays?
HP1b chromo inh: 39.8µM*; PI5P4K alpha inh: 1.4; PLK1 PBD inh: 8.4%; JMJD2A Tudor inh: 14.1µM*

How did Nc1ccc2nc[nH]c2c1 do in these assays?
HP1b chromo inh: 6.3%; PI5P4K alpha inh: -8.9; G9a inh: 50.1µM*; PLK1 PBD inh: inconclusive; BAZ2B block: -35.3%; JMJD2A Tudor inh: inconclusive

What do the screens show for `CCOC(=O)C1=C(O)/C(=C\c2ccc(CNC(=O)C(=O)Nc3ccccc3)o2)N=C1C`?
HP1b chromo inh: 0.8%; PI5P4K alpha inh: -64.7*; G9a inh: inconclusive; PLK1 PBD inh: -20.3%; BAZ2B block: 56.2µM*; JMJD2A Tudor inh: inconclusive

Results for N#Cc1c(NC(=O)/C=C/c2ccco2)sc2c1CCCC2 ?
HP1b chromo inh: 6.9%; PI5P4K alpha inh: -62.9*; G9a inh: inconclusive; PLK1 PBD inh: -24.4%; BAZ2B block: inconclusive; JMJD2A Tudor inh: -26.9%

Results for O=C(CN1C(=O)/C(=C/c2ccccc2)SC1=S)Nc1cccnc1 ?
HP1b chromo inh: 52.1%; PI5P4K alpha inh: 3.4; G9a inh: 11.0%; PLK1 PBD inh: -12.5%; BAZ2B block: inconclusive; JMJD2A Tudor inh: -8.2%

Results for O=C(CN(c1ccc(Cl)c(C(F)(F)F)c1)S(=O)(=O)c1ccccc1)N1CCc2ccccc2C1 ?
HP1b chromo inh: 45.0%; G9a inh: 12.8%[59 µM]; BAZ2B block: 0.5%; JMJD2A Tudor inh: 1.6%

Results for CN(CCO)CCOCCOc1cccc2ccccc12 ?
HP1b chromo inh: inconclusive; PI5P4K alpha inh: 1.7; G9a inh: inconclusive; PLK1 PBD inh: -11.7%; JMJD2A Tudor inh: 10µM*

Results for C[C@@H]1CN([C@H](C)CO)C(=O)c2cc(NC(=O)Nc3ccc(F)cc3)ccc2O[C@@H](C)CCCCO[C@H]1CN(C)S(=O)(=O)c1cccs1 ?
PI5P4K alpha inh: -3.5; PLK1 PBD inh: -0.5%

What do the screens show for `COC(=O)[C@H](CC(C)C)NC(=O)Cn1cnc(C(=O)Nc2ccc(C)c(C)c2)n1`?
HP1b chromo inh: 43.5%; PI5P4K alpha inh: 0.8; PLK1 PBD inh: -2.5%; JMJD2A Tudor inh: -18.7%
